Experimental data reported in PubChem BioAssay (NCATS).
The source made the active and inactive calls. The call rests on the fitted dose curve.

Assay: qHTS drug screen for cell cycle checkpoint inhibitors in PARPi-resistant BRCA-mutant ovarian cancer cell lines. (AID 1963452)
Conditions: PEO1/OlaR viability, CellTiter-Glo luminescence, 96 h, stronger effect = lower value
Method in brief: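 PEO1, PEO4 and PEO1/OlaR ovarian cancer cells, 600 per well, exposed 96 h at 37C to a dilution series. Viability read by CellTiter-Glo luminescence, normalized to DMSO and empty wells; activity summarized as Z-AUC.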

[1] = measured here: PEO1 parental Z-AUC

Compound	Z-AUC	Z-AUC [1]	Z-AUC (measured here: PEO4 Z-AUC)
N#Cc1ccc(C2CCCc3cncn32)cc1 (centres undefined)	0.659 (inactive)	0.67	0.567
COc1cccc2c1c(O)c(C(=O)N(C)c1ccc(C(F)(F)F)cc1)c(=O)n2C	0.835 (inactive)	0.409	0.643
O=C(COCC(=O)N1CCN(C(c2ccccc2)c2ccccc2)CC1)Nc1ccc(Cl)cc1C(=O)O	1.8 (inactive)	1.44	1.34
